In the library only some 4.3% were active in any assay of this set; here they are far more common.
uPA generation – qHTS for Inhibitors of Cell Surface uPA Generation. cell surface uPA generation assay, qHTS. Potency, µM (top dose mostly 38.3 µM), inactives show top-dose activity change, negative = inhibition, most hits filed as inhibitors. 330,000 compounds, 0.31% hits. AID 540303, 2011; active means well fitted inhibition curve with a large enough effect; inconclusive means small, poorly fitted or top-dose-only effect; inactive means no such curve, though single readings can be large or run the other way; tested in mouse RAW 264.7 cells; further: potency means the concentration at half of the fitted maximal effect; on the % scale 0 is the no-effect control and ±100 the full control effect; nearly all actives have a fitted effect of over 55% in size
SW480 rerep – A quantitative high throughput screen for small molecules that induce DNA re-replication in SW480 colon adenocarcinoma cells | SW480 DNA re-replication, Hoechst DNA content imaging, 48 h | Potency, µM (series often up to 46.1 µM), without a hit: at the top dose re-replication activation, usual class: activators | 340,000 compounds, 1.8% hits; further: potency means the concentration at half of the fitted maximal effect; % of control where 0% means no effect; nearly all actives have a fitted effect of over 55% in size
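Compounds, transferred as 23 nL by pin tool, were incubated with cells for 48 hr; DNA content per nucleus was then quantified by Hoechst staining and fluorescence plate imaging.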
Giardia kill – Small Molecules that selectively kill Giardia lamblia: qHTS; Giardia lamblia trophozoite viability; activity change, % at 7.66 µM, hits read low; 340,000 compounds, 0.15% hits; AID 540267, 2011; in the data active means activity change below about -80%; inconclusive means between about -30% and that limit;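 further: parasites exposed to compound for two days anaerobically before the ATP read; on the % scale 0 is the no-effect control and ±100 the full control effect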
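Luminescent ATP signal served as the viability read-out, measured 15-30 min after adding ATP detection reagent to trophozoites that had been incubated with compounds for 48 hrs at 37 deg C anaerobically at 100 cells/well.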
MCF10A rerep – A quantitative high throughput screen for small molecules that induce DNA re-replication in MCF 10a normal breast cells; MCF 10A DNA re-replication, Hoechst nuclear intensity, 48 h; Potency, µM (titrated, usually from 46.1 µM), inactives show at the highest dose activity, positive = re-replication, hits mostly activators; 350,000 compounds, 2.9% hits; further: potency means the concentration at half of the fitted maximal effect; % of control where 0% means no effect; nearly all actives have a fitted effect of over 50% in size
Numbers without * were called inactive; ? = inconclusive; . = not tested or not shown; ! = not confirmed by another sample; [ ] = another dose, or the depositor's remark. Unless noted, the call rests on the fitted dose curve; in most records, active means well fitted activation curve with a large enough effect; inconclusive means small, poorly fitted or top-dose-only effect; inactive means no such curve, though single readings can be large or run the other way.

SMILES | uPA generation | SW480 rerep | Giardia kill | MCF10A rerep
CC(C)n1c(C(=O)OCC(=O)NCc2ccc3c(c2)OCO3)cc2sccc21 | ? | 8% | -11 | 15µM*
Oc1ccc2ccccc2c1CNc1ccc2ccccc2c1 | -4% | ? | -5 | 21µM*
CCSc1nc2ccc(C)cc2cc1C#N | 4% | -2% | 11 | -1%
O=[N+]([O-])c1ccc(N/N=C\c2ccccc2OCc2ccccc2)cc1 | 8% | ? | -15 | ?
CCCCc1oc2ccccc2c1C(=O)c1cc(I)c(OCCN(CC)CC)c(I)c1 | -1% | 23µM*! | 2 | 9.2µM*!
Cc1c2oc3c(C)ccc(C(=O)N[C@@H]4C(=O)N[C@H](C(C)C)C(=O)N5CCC[C@H]5C(=O)N(C)CC(=O)N(C)[C@@H](C(C)C)C(=O)O[C@@H]4C)c3nc-2c(C(=O)N[C@@H]2C(=O)N[C@H](C(C)C)C(=O)N3CCC[C@H]3C(=O)N(C)CC(=O)N(C)[C@@H](C(C)C)C(=O)O[C@@H]2C)c(N)c1=O | . | -5% | . | -12%
O=S(=O)(Nc1cc(S(=O)(=O)N2CCOCC2)ccc1Cl)c1ccccc1 | 0% | -6% | 4 | 3%
CCN(C(=O)COC(=O)CCOc1cc(C)ccc1C)c1c(N)n(Cc2ccccc2)c(=O)[nH]c1=O | 0% | 3% | 0 | ?
COc1ccc2sc3ccccc3c(=O)c2c1 | -2% | ? | -2 | ?
Cc1cc(C(=O)CN2C(=O)C(=O)N(Cc3ccco3)C2=O)c(C)n1CCc1ccccc1 | -10% | ? | -21 | 4.6µM*
CCOC(=O)Nc1ccc2c(c1)N(C(=O)N1CCN(C)CC1)c1ccccc1S2 | 2% | -2% | -10 | -177%[0.0737 µM]
O=C(O)c1cc(Cl)ccc1-c1ccc(/C=C/c2cc(C(F)(F)F)[nH]c(=O)n2)o1 | 2% | ? | -4 | 18µM*
C[C@]1(O)CC(=O)C=C[C@H]1Nc1ccccc1 | 8.9µM* | ? | 4 | ?
CCOCCCNC(=O)Cn1cnc2sc(C)c(S(=O)(=O)N3CCN(c4ncccn4)CC3)c2c1=O | 1% | 5.2µM* | 16 | 3%
C=CCNC(=S)N1N=C(c2ccco2)CC1c1ccco1 (configuration not stated) | -2% | 2% | 5 | -21%
CN1CCN(c2nnc(-c3ccccc3)c(-c3ccccc3)n2)CC1 | -1% | -1% | 2 | -2%
CCC(=O)Nc1c(S(=O)(=O)c2ccc(C)cc2)c2nc3ccccc3nc2n1C(C)c1ccccc1 (configuration not stated) | -3% | ? | -1 | ?
COC(=O)C1=C(C)NC(=O)/C1=C\c1cc(C)n(-c2c(C)cccc2C)c1C | 2% | ? | 16 | 5.8µM*
C/C(=N\NC(=O)CCC(=O)Nc1ccc(C)c(C)c1)C1CC1 | 10% | 3% | 12 | 0%
Oc1ccccc1/C=N/NC(=S)NC1CC2CC1C1C=CCC21 (configuration not stated) | -13% | ? | -3 | 21µM*
O=C(COc1ccc(Br)cc1)NCCCNC(=O)c1cnccn1 | 2% | -5% | 0 | -1%
O=C(Nc1cccc2cccnc12)c1c(Cl)cc(Cl)cc1Cl | . | . | -8 | .
O=C1c2c(Cl)c(Cl)c(Cl)c(Cl)c2C(=O)N1c1nccs1 | -1% | 1% | -7 | 9%
Oc1nc(Nc2cccc(Cl)c2)sc1/C=C1\C=Nc2ccccc21 | ? | ? | -21 | 7.3µM*
Cc1ccc2nc3c(cc(C(=O)NCC4CCCO4)c(=N)n3CC3CCCO3)c(=O)n2c1 (configuration not stated) | -1% | ? | -2 | 2.9µM*
SMILES | uPA generation | SW480 rerep | Giardia kill | MCF10A rerep
Oc1ccccc1N1CCN(c2ncnc3scc(-c4ccccc4)c23)CC1 | 8% | ? | -4 | 21µM*
CCN1C(=O)c2ccccc2Sc2ccc(C(=O)NCCCN3CCOCC3)cc21 | -3% | 21% | 5 | ?
COC(=O)Cc1cn(-c2ncc(C(F)(F)F)cc2Cl)c2ccccc12 | 0% | -1% | -14 | 11%
C=CCOC1COC2C(OCC=C)COC12 (configuration not stated) | 2% | -3% | -18 | 0%
CC(C)=NNc1nc2sc3c(c2c(=O)[nH]1)CC(C)(C)OC3 | 2% | ? | 8 | 12µM*
O=C1NC(=Nc2ccccc2)SC1Cc1ccccc1 (configuration not stated) | -6% | 5.8µM* | 5 | -5%
CCN1CCN(CCCNC(=O)c2ccc(/C=C3/Oc4ccccc4N(Cc4cccc(C)c4)C3=O)cc2)CC1 | -4% | 2.6µM* | 11 | 1.8µM*
O=[N+]([O-])c1cc(Cl)ccc1Sc1cccc2cccnc12 | -5% | 3% | 10 | 11%
